Giardia killer: Small Molecules that selectively kill Giardia lamblia: qHTS; Giardia lamblia trophozoite viability; activity change, % at 7.66 µM, hits read low; actives 0.15% (n = 340,000); in the data active = activity change below about -80%; inconclusive = between about -30% and that limit;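 note: parasites exposed to compound for two days anaerobically before the ATP read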
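Trophozoite viability was measured as ATP-dependent luminescence, read 15-30 min after reagent addition. Before that, parasites at 100 cells/well were exposed to compounds for 48 h, anaerobically, at 37 deg C.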
IL-1B inflam inh: qHTS for Inhibitors of Inflammasome Signaling: IL-1-beta AlphaLISA Primary Screen. THP-1 LPS/ATP IL-1B secretion, AlphaLISA, 16 h; active compounds read low. activity change, % at 57.5 µM. actives 4.7% (n = 360,000); in the data active = activity change below about -50%; inconclusive = mostly about -30% to -49%
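THP-1 cells pretreated 1 hr with compounds (up to 57.5 uM final), then stimulated with LPS (250 ng/mL final) plus ATP (1.25 mM final); secreted IL-1B measured by AlphaLISA after 16 hr, decreased signal indicating inhibition.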
SW480 rereplic: A quantitative high throughput screen for small molecules that induce DNA re-replication in SW480 colon adenocarcinoma cells; AID 624297, 2012; actives 1.8% (n = 340,000); Potency, µM (titrated, usually from 46.1 µM), most hits filed as activators; SW480 DNA re-replication, Hoechst DNA content imaging, 48 h; note: nearly all actives have a fitted effect of over 55% in size
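Image-based DNA-content assay: after two days of treatment, nuclei were labelled with the DNA dye Hoechst and imaged, and hits were compounds raising the count of nuclei showing high fluorescence intensity.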
Vif-A3G inh: qHTS for Inhibitors of Vif-A3G Interactions: qHTS; HeLa A3G-eYFP + Vif (tagged APOBEC3G with the HIV-1 protein that degrades it), YFP fluorescence, overnight; Potency, µM (highest dose often 46.1 µM), actives largely listed as inhibitors; actives 0.076% (n = 410,000); AID 602310, 2012; note: nearly all actives have a fitted effect of over 60% in size
Target sequence (Q9HC16 whole entry, looked up): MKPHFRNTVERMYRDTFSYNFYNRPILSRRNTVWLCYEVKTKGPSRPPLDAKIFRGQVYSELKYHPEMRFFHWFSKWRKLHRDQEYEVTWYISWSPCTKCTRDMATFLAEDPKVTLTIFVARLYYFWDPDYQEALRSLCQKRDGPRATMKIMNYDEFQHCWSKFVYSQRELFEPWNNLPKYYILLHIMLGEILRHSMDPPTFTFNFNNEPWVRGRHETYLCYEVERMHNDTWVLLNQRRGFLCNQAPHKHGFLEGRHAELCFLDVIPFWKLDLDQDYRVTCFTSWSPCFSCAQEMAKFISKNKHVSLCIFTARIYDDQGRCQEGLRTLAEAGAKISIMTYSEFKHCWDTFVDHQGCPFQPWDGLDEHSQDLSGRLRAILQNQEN
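HeLa cells stably expressing Vif and C-terminally eYFP-tagged A3G, seeded overnight at 37 deg C, then exposed to compound by pintool overnight at 37 deg C. Rise in yellow fluorescence (Ex 488/Em 500-530, Acumen) marks blocked Vif-driven A3G degradation.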
MCF10A rereplic: A quantitative high throughput screen for small molecules that induce DNA re-replication in MCF 10a normal breast cells | MCF 10A DNA re-replication, Hoechst nuclear intensity, 48 h | Potency, µM (highest dose often 46.1 µM), hits mostly activators | actives 2.9% (n = 350,000); note: nearly all actives have a fitted effect of over 50% in size
Vif-APOBEC3F blk: qHTS for Inhibitors of Vif-A3F Interactions: qHTS; actives 0.2% (n = 390,000); Potency, µM (doses to about 46.1 µM); HeLa A3F-eYFP + Vif (tagged APOBEC3F with the HIV-1 protein that degrades it), YFP fluorescence increase; note: nearly all actives have a fitted effect of over 65% in size
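HeLa cells stably expressing Vif plus C-terminally eYFP-tagged A3F were seeded, incubated overnight at 37 deg C, dosed with compound, incubated overnight again at 37 deg C. Yellow fluorescence (Ex 488/Em 500-530) reported blocked Vif-mediated A3F-eYFP degradation.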
Hits are given with their value. Rows were chosen to be rich in hits. Some 6.9% of all compounds tested hit in one or more screens of this group. Unless noted, calls come from the whole dose curve; as a rule, active = well fitted curve in the direction sought with a large enough effect; inconclusive = small, poorly fitted or top-dose-only effect, or another doubt; inactive = no such curve, though single readings can be large; an effect the other way counts as inactive or inconclusive.

What do the screens show for `O=S(=O)(c1ccc(Br)cc1)N1CCN(c2nc(-c3cccs3)nc3ccccc23)CC1`?
Giardia killer: inactive; Vif-A3G inh: inactive

Results for c1ccc2c(c1)OCC(c1nnc3sc(-c4ccc5c(c4)OCO5)nn13)O2 (configuration not stated) ?
Giardia killer: inactive; IL-1B inflam inh: inactive; SW480 rereplic: inactive; Vif-A3G inh: inactive; MCF10A rereplic: inactive; Vif-APOBEC3F blk: inactive

Results for O=C(Nc1ccc(CN2CCCCC2)cc1)c1cccc(Br)c1 ?
Giardia killer: inactive; IL-1B inflam inh: -55; SW480 rereplic: inactive; Vif-A3G inh: inactive; MCF10A rereplic: inconclusive; Vif-APOBEC3F blk: inactive

What do the screens show for `COc1ccc(/C(C)=N/Nc2nc3ccccc3nc2C)cc1OC`?
Giardia killer: inactive; IL-1B inflam inh: inactive; SW480 rereplic: inactive; Vif-A3G inh: inactive; MCF10A rereplic: inactive; Vif-APOBEC3F blk: inactive

How did CS(=O)(=O)c1ccc(C(=O)OCC(=O)N2CCCC2)cc1[N+](=O)[O-] do in these assays?
Giardia killer: inactive; Vif-A3G inh: inactive

What do the screens show for `CC(C)(c1ccccc1)c1ccc(OCCCNCCO)cc1`?
Giardia killer: inactive; IL-1B inflam inh: inconclusive; SW480 rereplic: inactive; Vif-A3G inh: inactive; MCF10A rereplic: inconclusive; Vif-APOBEC3F blk: inactive

What do the screens show for `Cc1ccc(C(=O)NCCSc2ccc(Cl)cc2)cc1S(=O)(=O)Nc1ccccc1`?
Giardia killer: inactive; IL-1B inflam inh: -93.1; SW480 rereplic: inconclusive; Vif-A3G inh: inactive; MCF10A rereplic: inconclusive; Vif-APOBEC3F blk: inactive

What do the screens show for `CCOC(=O)c1c(-c2ccccc2)oc2ccc(OCC(O)CNCCN(C)C)cc12` (configuration not stated)?
Giardia killer: inactive; IL-1B inflam inh: -103; SW480 rereplic: inactive; Vif-A3G inh: inactive; MCF10A rereplic: inconclusive; Vif-APOBEC3F blk: inactive

Results for COC(=O)c1ccc(Oc2nc(N3CCCCC3)nc(N3CCOCC3)n2)cc1 ?
Giardia killer: inactive; IL-1B inflam inh: -55; SW480 rereplic: inactive; Vif-A3G inh: inactive; MCF10A rereplic: inactive; Vif-APOBEC3F blk: inactive

How did CCOC(=O)c1ccc(-c2cccc(-c3cc(=O)oc4cc(OC)cc(OC)c34)c2)cc1 do in these assays?
Giardia killer: inactive; IL-1B inflam inh: inactive; SW480 rereplic: inconclusive; Vif-A3G inh: inactive; MCF10A rereplic: inconclusive; Vif-APOBEC3F blk: inactive

What do the screens show for `COc1cccc(C2CC(=O)Nc3cc4c(cc32)CCC4)c1` (configuration not stated)?
Giardia killer: inactive; IL-1B inflam inh: inactive; SW480 rereplic: 8.2µM; Vif-A3G inh: inconclusive; MCF10A rereplic: 5.17µM; Vif-APOBEC3F blk: inactive

What do the screens show for `Cc1oc(-c2cccs2)nc1CN1CC[C@@](O)(c2ccccc2)[C@H]2CCCC[C@@H]21`?
Giardia killer: inactive; IL-1B inflam inh: -73.9; SW480 rereplic: inactive; Vif-A3G inh: inactive; MCF10A rereplic: inactive; Vif-APOBEC3F blk: inactive

What do the screens show for `Cc1cccc(NC(=O)c2sc3nc4c(c(-c5cccs5)c3c2N)CN(C)CC4)c1`?
Giardia killer: inactive; IL-1B inflam inh: -86; SW480 rereplic: inconclusive; Vif-A3G inh: inactive; MCF10A rereplic: 16µM; Vif-APOBEC3F blk: inconclusive

Results for Cc1cc(Cl)ccc1OCC(=O)Nc1c(C(=O)c2ccccc2)oc2ccccc12 ?
Vif-A3G inh: inactive; Vif-APOBEC3F blk: inactive

Results for O=C(NCc1ccc2c(c1)OCO2)C1CC(c2cccc(Br)c2)=NO1 (configuration not stated) ?
Giardia killer: inactive; IL-1B inflam inh: inactive; SW480 rereplic: inactive; Vif-A3G inh: inactive; MCF10A rereplic: 12µM; Vif-APOBEC3F blk: inactive

Results for O=C(CSc1ncnc2scc(-c3ccccc3)c12)NC1CCS(=O)(=O)C1 (configuration not stated) ?
Giardia killer: inactive; IL-1B inflam inh: inactive; SW480 rereplic: inactive; Vif-A3G inh: inactive; MCF10A rereplic: inactive; Vif-APOBEC3F blk: inactive

What do the screens show for `Cc1ccc(CN2CCC(c3cc(-c4cccs4)n[nH]3)CC2)cc1`?
Giardia killer: inactive; IL-1B inflam inh: -86; SW480 rereplic: inactive; Vif-A3G inh: inactive; MCF10A rereplic: inconclusive; Vif-APOBEC3F blk: inactive

How did CCCCN(CC)CCCNC(=O)c1cc2c(-c3ccc(OC)c(OC)c3)nn(C)c2s1 do in these assays?
Giardia killer: inactive; IL-1B inflam inh: -70; SW480 rereplic: inactive; Vif-A3G inh: inactive; MCF10A rereplic: inconclusive; Vif-APOBEC3F blk: inactive

Results for CCOC(=O)CC(NC(=O)c1cc2cc(Cl)ccc2oc1=O)c1ccc(C)cc1 (configuration not stated) ?
Vif-A3G inh: inactive; Vif-APOBEC3F blk: inactive

What do the screens show for `COc1ccc(-c2noc(N(c3cccc(Cl)c3)c3nc(-c4ccc(OC)c(OC)c4)no3)n2)cc1OC`?
Vif-A3G inh: inactive; Vif-APOBEC3F blk: inactive

How did O=C(NC1CCCC1)c1c[nH]c2ccc(S(=O)(=O)Nc3cccc(C(F)(F)F)c3)cc2c1=O do in these assays?
Vif-A3G inh: inactive; Vif-APOBEC3F blk: inactive

What do the screens show for `O=C(O)c1cc2ccccc2c(N=Nc2cccnc2)c1O`?
Giardia killer: -82; IL-1B inflam inh: inactive; SW480 rereplic: inactive; Vif-A3G inh: inactive; MCF10A rereplic: inconclusive; Vif-APOBEC3F blk: inactive

How did Cc1ccc(-c2c[n+](Cc3ccc(Cl)cc3)c3n2CCC3)cc1 do in these assays?
Giardia killer: inactive; IL-1B inflam inh: -84.7; SW480 rereplic: inactive; Vif-A3G inh: inactive; MCF10A rereplic: inactive; Vif-APOBEC3F blk: inactive

What do the screens show for `Cc1ccc(-c2c(C)n3c4c(=O)n(C)c(=O)n(C)c4nc3n2-c2cccc(O)c2)cc1`?
Vif-A3G inh: inactive; Vif-APOBEC3F blk: inactive

Results for C/C(=N\NC(N)=S)C1=CCC2C3CC[C@H]4CC(O)CC[C@]4(C)C3CC[C@]12C (some centres not stated) ?
Giardia killer: inactive; IL-1B inflam inh: -52.2; SW480 rereplic: inactive; Vif-A3G inh: inactive; MCF10A rereplic: inactive; Vif-APOBEC3F blk: inactive

Results for Cc1ccc(CN2CCSc3ccc(C(=O)N4CCN(c5ncccn5)CC4)cc32)cc1 ?
Giardia killer: inactive; IL-1B inflam inh: -62; SW480 rereplic: inconclusive; Vif-A3G inh: inactive; MCF10A rereplic: inconclusive; Vif-APOBEC3F blk: inactive

What do the screens show for `O=C(NC1CC(=O)N(c2ccc(Cl)cc2)C1)c1cc2ccccc2o1` (configuration not stated)?
Vif-A3G inh: inactive; Vif-APOBEC3F blk: inactive

Screens: PubChem BioAssay, National Center for Advancing Translational Sciences (NCATS)
